About 83,000 compounds went through this panel and 20% of them were active in at least one assay; those are over-represented in the sample as a whole.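 Method: cells in 96-well plates; compound added at one concentration; 48 h incubation; percent growth measured; values under 10 scored active.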 Active and inactive are the calls of the source.

The test system of the first test is T-47D breast. The test can be described thus: NCI-60 one-dose screen, 48 h (100 = growth as untreated, 0 = no growth, -100 = all killed). The conditions noted are these: 10 µM unless noted.
With `CCOC(=O)[C@@H](C)C[C@H](Cc1ccccc1)NC(=O)c1csc([C@@H](C[C@H](C(C)C)N(C)C(=O)CNC(=O)[C@H]2CCCCN2C)OC(C)=O)n1`, the growth was 47.5% (inactive). The same measure, in the same setting: the same measure for `CC1=C(CNO)C2=C(C)C3(CC3)[C@@](C)(O)C(=O)C2=C1`: -3.61% (active); for `C[C@]12CCc3sc(-c4ccccc4O)nc3C1=CC[C@@H]1[C@@H]2CC[C@]2(C)C(=O)CC[C@@H]12`: 90.1% (inactive); for `COC(=O)[C@@H](C)C[C@H](Cc1ccc2ccccc2c1)NC(=O)c1csc([C@@H](C[C@H](C(C)C)N(C)C(=O)[C@@H](NC(=O)[C@H]2CCCCN2C)C(C)C)OC(C)=O)n1`: 72.9% (inactive).

Consider `COc1cccc(/C=C/[N+](=O)[O-])c1`, for which the growth is 41.7% (inactive). Regarding `CC[C@H](C)[C@H](NC(=O)c1cccn1C)C(=O)N(C)[C@H](C[C@@H](OC(C)=O)c1nc(C(=O)N[C@@H](Cc2ccccc2)C[C@H](C)C(=O)OC)cs1)C(C)C`, the growth was 64% (inactive). Still for that read-out and setting: with `[Cl][Hg][n]1c(-c2ccco2)nc2ccccc21` the figure was 94.6% (inactive). As for `COc1ccc2c(c1)c(-c1nc(-c3cn(C)c4ncccc34)cs1)cn2CCCCN1CCCCC1`, the growth was 61% (inactive).

A further test has as its system BT-549 breast. Described as above. The note with it: 10 µM unless noted.
For `Fc1c[c-]c(-c2ccccn2)c(F)c1.[CH3-].[Pt+2].c1ccc([PH+](c2ccccc2)c2ccccn2)cc1`, the growth was -1.42% (active). Same read-out and setting: with `CC(=O)O[C@@H]1CC[C@]2(C)[C@H]3CC[C@]4(C)C(=O)CC[C@H]4[C@@H]3C[C@@H]3SC(N)=N[C@@]32C1` the figure was 45.2% (inactive). Same read-out and setting: the same measure for `COc1cc2c(cc1OCc1ccccc1)C(CC(C)C)=[N+](C)CC2`: 44% (inactive); for `CC(C)=CCC[C@H](C(=O)O)[C@@H]1CC[C@]2(C)C3=C(CC[C@@]12C)[C@@]1(C)CC[C@H](O)C(C)(C)[C@@H]1CC3`: 75.2% (inactive); for `CC(C)=CCc1c(O)c(C(=O)CC(C)C)c(O)c2c(-c3ccccc3)cc(=O)oc12`: 30.4% (inactive). On the same count and under the same terms, with `Cc1ccc(C(Cc2ccccc2)NCCO)cc1` (centres undefined) the figure was 69.3% (inactive); with `O=C(O)CNC(=O)C(Cl)(Cl)Cl`, 103% (inactive); with `COC(=O)[C@@H](C)C[C@H](Cc1ccccc1)NC(=O)c1csc([C@@H](C[C@H](C(C)C)N(C)C(=O)[C@@H](NC(=O)[C@H]2CCCCN2C)c2ccc(F)cc2)OC(C)=O)n1`, 0.368% (active).

With `C[C@]12CC[C@H]3[C@@H](C[C@@H]4SC(Nc5ccccc5)=N[C@@]45CC(O)CC[C@]35C)[C@@H]1CCC2O` (some centres undefined), the growth was 19.2% (inactive). Same read-out and setting: the same measure for `COc1ccc(/C=C\c2cc(OC)c(OC)c(OC)c2)cc1NC(=O)/C=C/c1cc(OC)c(OC)c(OC)c1`: 44% (inactive); for `O=C(N/N=C/c1ccc(N(CCCl)CCCl)cc1)c1cccc2ccccc12`: 67.4% (inactive); for `CC(=O)O[C@H](C[C@H](C(C)C)N(C)C(=O)[C@@H](NC(=O)[C@H]1CCCCN1C)C(C)C)c1nc(C(=O)N[C@@H](Cc2ccccc2)C[C@H](C)C(=O)O)c(CCOCc2ccccc2)s1`: -36.6% (active). Still for that read-out and setting: with `COc1cc2c(cc1OCCCCn1c(-c3cccs3)nc3ccccc31)N=C[C@@H]1CCCN1C2=O` the figure was -55.6% (active).

On to `C1CCC2(CC1)OOCNCOO2`, for which the growth was 106% (inactive).

For the molecule `COC1=CC(=O)O[C@@H](/C=C/c2ccc3c(c2)OCO3)C1`, the growth is 95% (inactive). For the molecule `O=C(CC1(O)C(=O)Nc2ccc(Cl)cc21)c1ccc(C(=O)NCC2CCC3(CC2)OOC2(CCCCC2)OO3)cc1` (centres undefined), the growth is 48.8% (inactive). Same read-out and setting: the same measure for `C/C(=C\c1ccn(-c2ccc(N)cc2C(F)(F)F)n1)[C@@H]1C[C@@H]2O[C@]2(C)CCC[C@H](C)[C@H](O)[C@@H](C)C(=O)C(C)(C)[C@@H](O)CC(=O)O1`: 27% (inactive); for `O=NNc1ccccn1`: 90% (inactive).

As for `N#CC1(c2ccccc2)CCN(Cc2ccccc2)CC1`, the growth is 102% (inactive). `CN(C)CCCOc1ccc2c(c1)c(C(=O)C(=O)NCCO)cn2Cc1ccccc1`: the growth was 98.4% (inactive). The same measure, in the same setting: the same measure for `CC12CCC=CC1CCC1C2CCC2(C)C(c3ccc(=O)oc3)CCC12O` (centres undefined): -65.2% (active); for `CCCCOc1ccc(C(N)Cc2ccccc2)cc1` (centres undefined): 101% (inactive); for `CCC1CN1CCCCN1CC1CC` (centres undefined): 103% (inactive). On the same count and under the same terms, the same measure for `CC1(C)C(C(=O)c2cn(CCCCF)c3ccccc23)C1(C)C`: 100% (inactive); for `Cc1cc(N(CCCl)CCCl)ccc1C=Nc1cccnc1`: 86.9% (inactive); for `COC(=O)[C@H](Cc1ccccc1)NC(=O)c1csc([C@@H](C[C@H](C(C)C)N(C)C(=O)[C@@H](NC(=O)[C@H]2CCCCN2C)C2CC2)OC(C)=O)n1`: 2.98% (active).

The record behind these values is PubChem BioAssay (NCI).
